The full data set covers some 7,900 targets. This sample favours those with a hit. About 0.6% of all pairs of compound and target were hits. A number with no mark means an inactive call.
Legend:
Experiment in all cases: log2 fold change, soluble protein after heating vs DMSO (PISA); higher = thermal stabilisation; K562 cells, 10 uM, 30 min; active = over 0.2 and 3.5 SD of the protein, either way, in both replicates (recomputed)
[1] = compound: CC[C@@H]1C(=O)N(C)c2cnc(Nc3ccc(C(=O)NC4CCN(C)CC4)cc3OC)nc2N1C1CCCC1
How it was run: (§1)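 Aliquots of K562 cells (2×10^6 cells/mL) treated with 10 μM compound for 30 min were heated for 3 min over 48°C-58°C. After pooling and extraction in PBS with 0.5% NP-40 at 4°C, soluble protein from a 21,000xg, 90 min spin was quantified by TMTpro 16plex LC-MS/MS with channel sums equalised. Thermal stability is expressed against control samples, from duplicates, as a log2 fold change.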

volasertib = compound: CC[C@@H]1C(=O)N(C)c2cnc(Nc3ccc(C(=O)N[C@H]4CC[C@H](N5CCN(CC6CC6)CC5)CC4)cc3OC)nc2N1C(C)C [volasertib]
How it was run: as §1

[2] = compound: CC[C@H](C)N1C=C(C2=C(C=C(C=C21)C3=CN=C(C=C3)N4CCNCC4)C(=O)NCC5=C(C=C(NC5=O)C)C)C
How it was run: as §1

epoxomicin = compound: CC[C@H](C)[C@@H](C(=O)N[C@@H]([C@@H](C)O)C(=O)N[C@@H](CC(C)C)C(=O)[C@]1(CO1)C)NC(=O)[C@H]([C@@H](C)CC)N(C)C(=O)C [epoxomicin]
How it was run: as §1

[3] = compound: CCn1c(C(=O)N(C2CC2)C2CC2)cc2c3c(ncn3C)c(Nc3cc(C)n(C)n3)nc21
How it was run: as §1

[4] = compound: CCn1cc(-c2ccnc3[nH]c(-c4cccc(CN(C)C)c4)cc23)c(-c2ccc(NC(=O)N(C)C)cc2)n1
How it was run: as §1

[5] = compound: CN(C)CC(=O)Nc1ccc2[nH]c(=O)c3ccccc3c2c1
How it was run: as §1

rosiglitazone = compound: CN(CCOC1=CC=C(C=C1)C[C@H]2C(=O)NC(=O)S2)C3=CC=CC=N3 (racemic) [rosiglitazone]
How it was run: as §1

[6] = compound: CN1C2=C(C3=C1C(=O)N(N=C3)CC4=CC(=CC=C4)N)SC(=C2)S(=O)C
How it was run: as §1

[7] = compound: CN1CCC(CNc2ccc3ncc(-c4cccc(OC(F)(F)F)c4)n3n2)CC1
How it was run: as §1

saracatinib = compound: CN1CCN(CCOc2cc(OC3CCOCC3)c3c(Nc4c(Cl)ccc5c4OCO5)ncnc3c2)CC1 [saracatinib]
How it was run: as §1

sotrastaurin = compound: CN1CCN(c2nc(C3=C(c4c[nH]c5ccccc45)C(=O)NC3=O)c3ccccc3n2)CC1 [sotrastaurin]
How it was run: as §1

alvocidib = compound: CN1CC[C@H](c2c(O)cc(O)c3c(=O)cc(-c4ccccc4Cl)oc23)[C@H](O)C1 [alvocidib]
How it was run: as §1

Tubastatin A = compound: CN1CCc2c(c3ccccc3n2Cc2ccc(C(=O)NO)cc2)C1 [Tubastatin A]
How it was run: as §1

[8] = compound: CNC(=O)C1=CC=CC=C1NC2=NC(=NC=C2Cl)NC3=C(C=C(C=C3)N4CCOCC4)OC
How it was run: as §1

defactinib = compound: CNC(=O)c1ccc(Nc2ncc(C(F)(F)F)c(NCc3nccnc3N(C)S(C)(=O)=O)n2)cc1 [defactinib]
How it was run: as §1

rucaparib = compound: CNCc1ccc(-c2[nH]c3cc(F)cc4c3c2CCNC4=O)cc1 [rucaparib]
How it was run: as §1

[9] = compound: CNc1nc(-c2ccc3c(N)n[nH]c3c2)cc(N2C[C@@H](C(=O)NC3CCCCC3)CC[C@H]2C)n1
How it was run: as §1

encorafenib = compound: COC(=O)N[C@@H](C)CNc1nccc(-c2cn(C(C)C)nc2-c2cc(Cl)cc(NS(C)(=O)=O)c2F)n1 [encorafenib]
How it was run: as §1

[10] = compound: COC(=O)[C@H](CCSC)NC(=O)C1=C(C=C(C=C1)NC[C@H](CS)N)C2=CC=CC=C2
How it was run: as §1

UniProt Q13952, sequence (Q13952 whole entry, looked up): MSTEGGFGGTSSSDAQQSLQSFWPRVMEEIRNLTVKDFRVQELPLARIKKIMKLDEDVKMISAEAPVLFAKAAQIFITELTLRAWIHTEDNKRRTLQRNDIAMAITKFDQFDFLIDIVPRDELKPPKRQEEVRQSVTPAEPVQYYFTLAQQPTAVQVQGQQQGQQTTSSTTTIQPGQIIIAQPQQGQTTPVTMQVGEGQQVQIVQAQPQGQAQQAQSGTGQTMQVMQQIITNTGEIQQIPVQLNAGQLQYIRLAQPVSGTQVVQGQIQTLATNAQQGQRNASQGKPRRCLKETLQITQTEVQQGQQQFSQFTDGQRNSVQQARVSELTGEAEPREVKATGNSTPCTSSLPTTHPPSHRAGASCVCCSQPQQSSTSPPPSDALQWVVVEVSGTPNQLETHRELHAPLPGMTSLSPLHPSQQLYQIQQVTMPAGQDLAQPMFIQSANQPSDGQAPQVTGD
UniProt Q96T76, sequence (Q96T76 whole entry, looked up): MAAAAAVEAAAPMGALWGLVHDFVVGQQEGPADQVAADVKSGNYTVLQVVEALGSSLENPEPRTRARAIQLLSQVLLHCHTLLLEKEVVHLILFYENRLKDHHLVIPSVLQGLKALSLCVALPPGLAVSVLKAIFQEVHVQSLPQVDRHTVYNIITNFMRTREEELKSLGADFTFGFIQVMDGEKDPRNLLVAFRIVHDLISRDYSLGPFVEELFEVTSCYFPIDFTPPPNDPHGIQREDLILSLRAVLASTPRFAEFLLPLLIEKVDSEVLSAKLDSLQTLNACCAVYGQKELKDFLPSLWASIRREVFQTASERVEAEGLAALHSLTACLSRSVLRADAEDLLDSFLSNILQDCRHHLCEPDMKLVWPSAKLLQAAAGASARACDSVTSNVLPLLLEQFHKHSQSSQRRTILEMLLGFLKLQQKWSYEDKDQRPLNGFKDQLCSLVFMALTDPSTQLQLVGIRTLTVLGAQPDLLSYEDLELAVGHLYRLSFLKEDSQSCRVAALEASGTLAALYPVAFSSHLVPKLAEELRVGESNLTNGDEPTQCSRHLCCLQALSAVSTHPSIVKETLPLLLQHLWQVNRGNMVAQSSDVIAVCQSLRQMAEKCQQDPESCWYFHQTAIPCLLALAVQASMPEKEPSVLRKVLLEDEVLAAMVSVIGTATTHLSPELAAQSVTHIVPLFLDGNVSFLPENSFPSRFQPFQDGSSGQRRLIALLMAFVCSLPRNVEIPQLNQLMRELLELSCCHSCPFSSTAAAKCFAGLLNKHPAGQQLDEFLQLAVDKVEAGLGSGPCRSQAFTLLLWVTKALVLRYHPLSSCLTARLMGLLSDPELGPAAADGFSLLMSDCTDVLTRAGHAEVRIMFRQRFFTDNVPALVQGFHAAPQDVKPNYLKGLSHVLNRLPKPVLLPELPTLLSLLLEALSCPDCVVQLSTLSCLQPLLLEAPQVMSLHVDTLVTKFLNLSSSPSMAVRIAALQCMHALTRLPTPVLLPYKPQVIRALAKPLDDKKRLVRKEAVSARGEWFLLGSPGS
UniProt Q9NRP0, sequence (Q9NRP0 whole entry, looked up): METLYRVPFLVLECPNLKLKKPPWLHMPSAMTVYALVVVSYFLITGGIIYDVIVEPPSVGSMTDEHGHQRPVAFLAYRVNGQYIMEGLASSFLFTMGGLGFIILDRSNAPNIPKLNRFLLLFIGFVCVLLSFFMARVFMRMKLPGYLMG
UniProt Q13153, sequence (Q13153 whole entry, looked up): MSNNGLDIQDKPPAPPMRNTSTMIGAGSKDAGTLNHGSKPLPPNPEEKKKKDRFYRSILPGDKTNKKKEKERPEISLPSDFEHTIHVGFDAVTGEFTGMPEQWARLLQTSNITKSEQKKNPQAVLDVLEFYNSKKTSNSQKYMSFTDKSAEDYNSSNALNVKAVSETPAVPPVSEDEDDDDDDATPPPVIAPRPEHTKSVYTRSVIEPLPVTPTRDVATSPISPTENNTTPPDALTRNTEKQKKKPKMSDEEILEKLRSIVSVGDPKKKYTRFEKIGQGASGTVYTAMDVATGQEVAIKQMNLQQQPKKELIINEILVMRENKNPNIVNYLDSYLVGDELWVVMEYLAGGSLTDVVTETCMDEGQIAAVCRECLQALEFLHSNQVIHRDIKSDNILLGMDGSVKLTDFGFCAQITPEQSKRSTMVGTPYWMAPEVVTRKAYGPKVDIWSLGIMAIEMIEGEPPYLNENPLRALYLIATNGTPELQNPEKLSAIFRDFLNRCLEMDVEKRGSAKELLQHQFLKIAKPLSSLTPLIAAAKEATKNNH
UniProt Q99747, sequence (Q99747 whole entry, looked up): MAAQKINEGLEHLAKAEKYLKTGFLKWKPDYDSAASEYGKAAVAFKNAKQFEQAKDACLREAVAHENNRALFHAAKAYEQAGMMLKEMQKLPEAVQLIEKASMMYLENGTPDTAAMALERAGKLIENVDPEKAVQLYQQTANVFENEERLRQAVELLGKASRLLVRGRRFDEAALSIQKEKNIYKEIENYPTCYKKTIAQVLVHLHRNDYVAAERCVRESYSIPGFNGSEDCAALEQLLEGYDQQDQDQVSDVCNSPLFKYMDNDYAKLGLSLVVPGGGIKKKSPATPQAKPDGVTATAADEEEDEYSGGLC
UniProt O14950, sequence (O14950 whole entry, looked up): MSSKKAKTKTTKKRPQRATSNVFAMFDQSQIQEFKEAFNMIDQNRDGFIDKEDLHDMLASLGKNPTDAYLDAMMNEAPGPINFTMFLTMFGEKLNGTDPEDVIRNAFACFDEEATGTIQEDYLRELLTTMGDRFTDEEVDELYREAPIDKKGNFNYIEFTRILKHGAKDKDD
UniProt Q08J23, sequence (Q08J23 whole entry, looked up): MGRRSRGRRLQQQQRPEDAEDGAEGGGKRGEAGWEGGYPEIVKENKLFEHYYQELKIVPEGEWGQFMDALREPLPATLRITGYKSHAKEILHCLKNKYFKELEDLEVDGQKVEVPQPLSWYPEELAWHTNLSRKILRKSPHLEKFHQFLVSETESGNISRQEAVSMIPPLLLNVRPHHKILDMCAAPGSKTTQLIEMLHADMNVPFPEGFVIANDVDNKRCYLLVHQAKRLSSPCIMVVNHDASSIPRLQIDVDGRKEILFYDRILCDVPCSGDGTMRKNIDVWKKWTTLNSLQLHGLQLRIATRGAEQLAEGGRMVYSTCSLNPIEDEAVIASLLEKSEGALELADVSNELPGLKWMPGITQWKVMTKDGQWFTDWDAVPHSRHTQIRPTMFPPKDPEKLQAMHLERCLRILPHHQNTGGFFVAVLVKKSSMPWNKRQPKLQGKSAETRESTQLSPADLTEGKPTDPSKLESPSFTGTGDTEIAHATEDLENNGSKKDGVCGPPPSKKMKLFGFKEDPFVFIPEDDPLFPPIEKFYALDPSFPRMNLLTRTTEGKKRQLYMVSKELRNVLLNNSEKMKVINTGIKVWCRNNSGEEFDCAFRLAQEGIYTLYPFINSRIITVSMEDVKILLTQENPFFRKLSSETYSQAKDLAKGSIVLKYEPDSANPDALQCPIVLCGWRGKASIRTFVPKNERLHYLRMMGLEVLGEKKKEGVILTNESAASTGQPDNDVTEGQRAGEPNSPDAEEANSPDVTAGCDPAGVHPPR
UniProt P84157, sequence (P84157 whole entry, looked up): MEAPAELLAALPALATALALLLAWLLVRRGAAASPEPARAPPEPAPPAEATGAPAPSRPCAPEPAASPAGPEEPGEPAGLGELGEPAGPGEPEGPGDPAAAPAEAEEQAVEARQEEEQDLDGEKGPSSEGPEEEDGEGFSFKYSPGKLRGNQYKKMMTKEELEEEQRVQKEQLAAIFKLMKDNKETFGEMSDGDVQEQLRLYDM
UniProt Q6VY07, sequence (Q6VY07 whole entry, looked up): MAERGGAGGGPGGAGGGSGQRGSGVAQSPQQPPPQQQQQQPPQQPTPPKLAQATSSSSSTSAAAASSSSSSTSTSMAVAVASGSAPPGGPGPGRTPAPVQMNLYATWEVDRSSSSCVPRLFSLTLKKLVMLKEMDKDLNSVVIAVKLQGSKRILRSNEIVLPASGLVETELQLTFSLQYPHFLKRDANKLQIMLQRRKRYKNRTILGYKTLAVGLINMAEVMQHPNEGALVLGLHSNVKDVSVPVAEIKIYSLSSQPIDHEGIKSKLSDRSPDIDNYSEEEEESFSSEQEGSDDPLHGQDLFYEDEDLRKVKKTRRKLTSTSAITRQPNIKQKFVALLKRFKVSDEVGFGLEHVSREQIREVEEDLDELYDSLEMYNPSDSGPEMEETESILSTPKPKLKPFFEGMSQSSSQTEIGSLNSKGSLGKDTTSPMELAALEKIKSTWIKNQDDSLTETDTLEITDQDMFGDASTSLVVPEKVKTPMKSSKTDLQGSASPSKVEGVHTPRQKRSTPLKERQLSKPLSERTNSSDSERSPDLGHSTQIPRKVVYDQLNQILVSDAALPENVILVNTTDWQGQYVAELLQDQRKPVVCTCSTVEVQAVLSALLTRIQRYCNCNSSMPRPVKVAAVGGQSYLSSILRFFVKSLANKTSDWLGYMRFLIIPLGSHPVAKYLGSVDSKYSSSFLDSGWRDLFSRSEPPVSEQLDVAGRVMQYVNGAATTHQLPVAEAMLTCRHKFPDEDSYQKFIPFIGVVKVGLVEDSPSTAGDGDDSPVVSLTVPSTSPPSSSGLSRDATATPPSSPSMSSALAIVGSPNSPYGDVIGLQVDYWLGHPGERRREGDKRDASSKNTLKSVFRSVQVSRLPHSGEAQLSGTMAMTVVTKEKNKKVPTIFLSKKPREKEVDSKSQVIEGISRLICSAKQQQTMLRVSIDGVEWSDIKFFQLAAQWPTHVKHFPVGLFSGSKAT
UniProt O43181, sequence (O43181 whole entry, looked up): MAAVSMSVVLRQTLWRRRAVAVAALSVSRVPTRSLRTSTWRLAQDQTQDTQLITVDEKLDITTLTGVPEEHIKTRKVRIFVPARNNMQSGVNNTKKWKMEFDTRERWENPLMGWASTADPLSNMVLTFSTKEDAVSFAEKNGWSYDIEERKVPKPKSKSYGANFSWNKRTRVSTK

Target	log2 fold change [1]	log2 fold change (volasertib)	log2 fold change [2]	log2 fold change (epoxomicin)	log2 fold change [3]	log2 fold change [4]	log2 fold change [5]	log2 fold change (rosiglitazone)	log2 fold change [6]	log2 fold change [7]	log2 fold change (saracatinib)	log2 fold change (sotrastaurin)	log2 fold change (alvocidib)	log2 fold change (Tubastatin A)	log2 fold change [8]	log2 fold change (defactinib)	log2 fold change (rucaparib)	log2 fold change [9]	log2 fold change (encorafenib)	log2 fold change [10]
MSH6 (UniProt P52701)	-0.306	-0.683 (active)	0.227	0.097	-0.127	-0.089	0.172	0.179	-0.044	-0.261	-0.142	-0.278	-0.255	0.127	-0.049	-0.379	-0.014	0.102	0.141	-0.098
PAK1 isoform 2 (UniProt Q13153)	0.032	-0.022	-0.024	0.046	0.043	-0.122	0.064	0.016	-0.062	-0.031	0.074	-0.015	-0.026	-0.098	0.009	0.039	-0.082	-0.009	0.033	0.048
NOP53 (UniProt Q9NZM5)	0.174	0.393	-0.014	-0.009	-0.132	0.013	-0.111	-0.053	0.516	0.599	-0.063	-0.014	0.396	0.141	-0.019	0.62	0.36	0.035	0.174	-0.022
NFYC (UniProt Q13952)	0.012	0.015	-0.021	-0.001	0.006	-0.015	0.041	0.059	-0.063	0	0.011	0.012	0.054	-0.021	-0.022	-0.022	-0.041	-0.019	0.005	0.005
OSTC (UniProt Q9NRP0)	-0.01	-0.141	0.011	-0.073	0.006	0.039	0.073	0.048	-0.129	-0.053	0.111	-0.05	-0.048	-0.174	0.03	-0.053	-0.036	-0.004	0.047	-0.046
PACS1 (UniProt Q6VY07)	0	-0.03	0.208	-0.045	-0.025	-0.006	0.006	0.039	0.029	0.014	-0.018	-0.043	0.002	0.038	-0.076	-0.045	0.022	0.037	-0.01	-0.018
MYL12B (UniProt O14950)	-0.053	-0.085	0.06	0.052	-0.06	-0.064	0.031	-0.025	-0.078	0.01	0.057	-0.012	-0.14	0.019	0.007	-0.036	0.009	-0.041	-0.012	-0.018
MMS19 isoform 8 (UniProt Q96T76)	-0.102	-0.43 (active)	0.075	0.013	-0.009	-0.052	0.11	0.076	0.051	-0.085	-0.013	-0.156	-0.115	-0.071	0.003	-0.127	0.052	-0.003	0.099	-0.008
NUMB (UniProt P49757)	-0.017	0.057	0.02	-0.013	0.009	-0.045	-0.024	0.053	-0.007	-0.202	0.033	-0.266 (active)	-0.095	-0.014	-0.027	-0.044	0.01	0.065	0.081	0
NSUN2 (UniProt Q08J23)	-0.182	-0.286	0.051	-0.044	0.017	-0.044	0.009	0.029	0.025	-0.131	0.008	-0.243	-0.328 (active)	-0.008	-0.081	-0.281 (active)	-0.021	-0.083	0.004	0.009
MOV10 (UniProt Q9HCE1)	0.199	0.195	-0.029	-0.156	0.029	0.158	-0.061	-0.044	0.185	0.331	0.007	0.024	0.232	0.025	0.107	0.167	0.271	0	0.05	0.053
NDUFS4 (UniProt O43181)	0.052	0.074	-0.037	-0.025	-0.007	0.071	-0.079	-0.046	0.033	-0.013	0.117	0.1	0.049	-0.082	-0.025	0.035	0.011	-0.074	-0.051	0.079
MXRA7 (UniProt P84157)	0.04	0.08	-0.11	-0.034	0.038	-0.042	0.124	0.037	-0.114	0.113	0.127	0.027	0.048	-0.02	0.007	-0.104	-0.093	-0.033	0.008	-0.025
MRPS5 (UniProt P82675)	0.005	-0.066	0.181	0.077	-0.048	-0.05	-0.037	-0.005	0.032	0.102	-0.094	-0.124	-0.042	-0.009	-0.024	0.068	0.129	0.161	0.072	-0.068
NAPG (UniProt Q99747)	-0.118	-0.462 (active)	0.072	0.069	-0.05	-0.076	0.048	0.088	0	-0.028	-0.028	-0.075	-0.137	0.048	0.031	-0.159	0.044	0.053	0.052	-0.028
